# Assay outcomes (PubChem)
# TrxR1 inh = qHTS Assay for Inhibitors of Mammalian Selenoprotein Thioredoxin Reductase 1 (TrxR1): qHTS | Thioredoxin reductase 1, cytoplasmic (Rattus norvegicus), O89049 | recombinant rTrxR1, NADPH fluorescence consumption, selenite substrate | Potency, µM (series often up to 114 µM), for inactives: at the highest dose activity change, negative = inhibition, hits mostly inhibitors | actives 1% (n = 390,000); note: % is set by controls: 0 for no effect and ±100 for the full control effect; nearly all actives have a fitted effect of over 65% in size
# Target sequence (O89049 whole entry, looked up): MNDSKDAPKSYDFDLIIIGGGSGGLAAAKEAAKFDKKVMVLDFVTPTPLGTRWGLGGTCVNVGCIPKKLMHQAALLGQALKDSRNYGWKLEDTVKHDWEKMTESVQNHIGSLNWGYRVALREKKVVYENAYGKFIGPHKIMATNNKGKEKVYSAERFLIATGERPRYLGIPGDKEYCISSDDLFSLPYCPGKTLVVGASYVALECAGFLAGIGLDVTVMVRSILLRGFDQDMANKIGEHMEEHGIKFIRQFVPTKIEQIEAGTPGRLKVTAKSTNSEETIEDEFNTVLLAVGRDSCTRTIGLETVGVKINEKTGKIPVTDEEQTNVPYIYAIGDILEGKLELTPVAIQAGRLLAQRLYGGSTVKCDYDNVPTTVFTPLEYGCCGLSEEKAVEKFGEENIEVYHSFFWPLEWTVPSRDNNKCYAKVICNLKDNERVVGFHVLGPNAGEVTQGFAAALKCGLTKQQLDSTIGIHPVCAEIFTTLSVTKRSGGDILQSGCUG
#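 Rat TrxR1 (90 nM in the dispensed reagent) was pre-reduced with 400 uM NADPH for 5 min at room temperature, then incubated with compound for 15 min. After 400 uM selenite was added, NADPH fluorescence (Ex 340/Em 450 nm) was followed for 8 min.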
# GRP78 ERSR act = qHTS for Inducers of the Endoplasmic Reticulum Stress Response (ERSR) in Human Glioma: qHTS; Potency, µM, for inactives: at the top dose activation, usual class: activators; actives 0.02% (n = 420,000); U87-MG GRP78 promoter luciferase reporter, 16 h; note: series mostly up to about 76 µM; % of control where 0% means no effect; nearly all actives have a fitted effect of over 35% in size
#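 Stably transfected U87-MG human glioma cells carrying a GRP78-based luminescent sensor were seeded at 1000 cells/well, pin-dosed with compounds and incubated 16 h. Luciferase reagent was then added, and end-point luminescence was read after 10 min at room temperature.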
# ALOX12 inh = Primary qHTS assay for inhibitors of human arachidonate 12S-lipoxygenase (ALOX12): Round 2 | Polyunsaturated fatty acid lipoxygenase ALOX12 (Homo sapiens), P18054 | purified 12hLO, xylenol orange hydroperoxide absorbance | Potency, µM (highest dose often 108 µM), for the others: at the top dose activity change, negative = inhibition, actives largely listed as inhibitors | actives 1.1% (n = 580,000) | AID 1671190, 2021; note: % is set by controls: 0 for no effect and ±100 for the full control effect
#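 Purified human 12hLO (150 nM final) in 25 mM Hepes, 0.01% Triton X-100, pH 7.0 was preincubated 15 min at room temperature with compound. Then 40 uM arachidonic acid was added, 30 min. Hydroperoxide was read by Fe-XO absorbance ratio 573/405 nm.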
# TrxR1 substrate = qHTS Assay for Substrates of Mammalian Selenoprotein Thioredoxin Reductase 1 (TrxR1): qHTS | purified TrxR1 substrate turnover, NADPH consumption readout | Potency, µM (doses to about 114 µM), for the others: top-dose activity change, negative = substrate turnover | actives 0.01% (n = 390,000) | AID 588456, 2011; note: % is set by controls: 0 for no effect and ±100 for the full control effect; nearly all actives have a fitted effect of over 50% in size
#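 Rat TrxR1, dispensed at 90 nM, was prereduced with 400 uM NADPH (final) for 5 min at ~22 deg C, then incubated with compound 15 min before 400 uM selenite. A first-read NADPH fluorescence drop versus no-compound background flagged substrates.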
# Anesthetic bind = qHTS Assay for Identification of Novel General Anesthetics; Ferritin light chain (Equus caballus), P02791; apoferritin/1-aminoanthracene competitive binding, fluorescence; Potency, µM (doses to about 77.5 µM), for the others: top-dose activity change, negative = displacement, usual class: inhibitors; actives 0.074% (n = 350,000); AID 485281, 2010; note: % is set by controls: 0 for no effect and ±100 for the full control effect; nearly all actives have a fitted effect of over 20% in size
# Target sequence (P02791 2-175 limits assumed): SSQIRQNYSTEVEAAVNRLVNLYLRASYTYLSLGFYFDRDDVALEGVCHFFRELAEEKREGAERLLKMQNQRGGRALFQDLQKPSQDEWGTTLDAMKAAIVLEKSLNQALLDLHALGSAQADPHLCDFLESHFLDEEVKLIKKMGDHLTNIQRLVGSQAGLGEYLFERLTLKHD
#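 Horse-spleen apoferritin (10 uM) in 50% saturated 1-aminoanthracene in PBS was incubated 10 min at room temperature with compound. Fluorescence (ex 380, em 535 nm) was normalized to free and bound 1-AMA, with concentration-response fitted by a four-parameter Hill equation.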
# mIDH1 inhibitor = qHTS for Inhibitors of mutant isocitrate dehydrogenase 1 (IDH1): qHTS | IDH1-R132H enzyme, NADPH consumption, diaphorase/resazurin fluorescence | Potency, µM (top dose mostly 76.6 µM), for inactives: top-dose activity change, negative = inhibition, most hits filed as inhibitors | Isocitrate dehydrogenase [NADP] cytoplasmic (Homo sapiens), O75874 | actives 0.093% (n = 390,000) | AID 602179, 2012; note: % is set by controls: 0 for no effect and ±100 for the full control effect; nearly all actives have a fitted effect of over 65% in size
#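 IDH1-R132H (0.5 ug/mL) preincubated 30 min with compound, then NADPH (0.016 mM) and alpha-KG (2 mM) added; 80 min at RT, pH 7.5. Remaining NADPH coupled via diaphorase/resazurin to fluorescence (540/590 nm); concentration-response curves normalized to no-enzyme control.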
# Starred values were filed as active, the others as inactive; ? = inconclusive; . = no result given; [ ] = another dose, or the depositor's remark. Sampled rows, rich in hits. Any-hit rate of the full collection: about 1.7%. Calls come from the whole dose curve; as a rule, active = well fitted curve in the direction sought with a large enough effect; inconclusive = small, poorly fitted or top-dose-only effect, or another doubt; inactive = no such curve, though single readings can be large; an effect the other way counts as inactive or inconclusive. Potency is the fitted concentration of half-maximal effect.
SMILES,TrxR1 inh,GRP78 ERSR act,ALOX12 inh,TrxR1 substrate,Anesthetic bind,mIDH1 inhibitor
Cc1ccc(N2C(=O)NC3(CCCCC3)C2=O)cc1,-13%,0%,0%,-9%,-11%,0%
Cc1cc(C)nc(NNS(=O)(=O)c2ccc(Cl)cc2)n1,2%,-3%,?,-1%,.,5%
N#Cc1cccc(/C=C2\CSc3ccccc3C2=O)c1,.,.,40µM*,.,.,.
Cc1cccc(Nc2nc(C(=O)NCCCN3CCOCC3)cs2)c1,.,.,13%,.,.,.
O=C(Oc1cc(-c2ccccc2)no1)c1ccc(Cl)cc1,-39%,-4%,32µM*,-9%,-10%,2%
O=C1C(Cl)=C(N2CCN(c3ccccc3[N+](=O)[O-])CC2)C(=O)c2ccccc21,0.79µM*,-13%,-19%,11%,-8%,5%
CC(=O)c1c(C)oc2c1cc(NS(=O)(=O)c1ccc(Br)cc1)c1ccccc12,6%[57.1 µM],-3%,-24%,-2%[57.1 µM],-9%,27%
O=C1COc2ccc(C(=O)COC(=O)c3ccc([N+](=O)[O-])cc3Cl)cc2N1,50µM*,-4%,-29%,-11%,.,11%
COCCN1C(=O)CC[C@]2(C(=O)N3CCN(CC(C)C)CC3)CCCC[C@@H]12,.,.,60%,.,.,.
Cc1ccncc1-c1c(C)nn2c1N(C(=O)Cc1ccc(Cl)cc1)CCC2,.,.,-7%[176 µM],.,.,.
Cc1ccc(NS(=O)(=O)c2ccc(Cl)c(NC(=S)NC(=O)C3CCCCC3)c2)cc1Cl,19%[57.1 µM],-15%,13µM*,5%[57.1 µM],?,-9%
N#CC1(C#N)OC12CCS(=O)(=O)c1ccccc12 (centres undefined),50µM*,-3%,-15%,1%,.,4%
N#Cc1cc2c([nH]c1=O)CCCC2,?,-2%,-5%,209%,4%,0%
COC(=O)CO[C@@H]1CO[C@H]2[C@@H]1OC[C@@H]2NC(=S)Nc1cc(C)cc(C)c1,.,.,71µM*,.,.,.
N#Cc1ccc(CN2C[C@@H]3OCC(=O)N(CC(N)=O)[C@@H]3C2)cc1,.,.,31%[176 µM],.,.,.
COc1cc(NS(=O)(=O)c2cc(-c3cnc(C)o3)ccc2C)cc(OC)c1,.,.,5%,.,.,.
Cn1nc(C(=O)Nc2ccc(Cl)c(Cl)c2)c2ccccc2c1=O,.,.,-8%,.,.,.
CCn1c2ccccc2c2cc(CN3CCN(Cc4ccccc4F)CC3)ccc21,-7%,-5%,28µM*,5%,36%,13%
COC(=O)Oc1c(Br)c(=O)oc2ccccc12,7.9µM*,-6%,.,-2%,.,2%
Cc1cc2oc(=O)cc(CN3CCCCC3)c2cc1C(C)C,-17%,-5%,?,0%,-4%,9%
O=C1C=CC(=O)N1N(c1ccccc1)c1ccccc1,?,-6%,35µM*,-9%,-1%,7%
Cc1cccc(C(=O)Nc2ccc(NC(=S)NC(=O)c3cccc(Cl)c3)cc2)c1,.,.,18µM*,.,.,.
CC(=O)c1cc(CN2CCC3(CC2)C(C(=O)O)CC(=O)N3C)cs1 (centres undefined),.,.,48%,.,.,.
COC(=O)[C@H](CC(C)C)N1Cc2cc(OC)cc(OC)c2-c2ccccc2S1(=O)=O,?,-1%,25µM*,32%,.,-4%
O=C1NCc2ccccc2CC12CCCN2Cc1ccc(OC(F)(F)F)cc1 (centres undefined),.,.,7%[6.33 µM],.,.,.
SMILES,TrxR1 inh,GRP78 ERSR act,ALOX12 inh,TrxR1 substrate,Anesthetic bind,mIDH1 inhibitor
COc1ccc(C(=O)c2ccc(OC)c(Br)c2)cc1Br,40µM*,-4%,?,1%,-10%,1%
CC(C)CCC(=O)N1CCCC1C(=O)Nc1ccccc1Oc1cccnc1 (centres undefined),.,.,-15%,.,.,.
CN(C)NC(=S)NC1CC2CCC1C2 (centres undefined),17%,-1%,18µM*,4%,-3%,3%
COc1cc2c(cc1OC)C(=O)C(Sc1nnc(-c3cccc(Cl)c3)o1)C2 (centres undefined),.,.,26%,.,.,.
O=S1(=O)CC/C(=N\Nc2ccccc2)c2ccsc21,-33%,0%,35µM*,-3%,?,0%
COc1ccc(CNc2nc(C(=O)NCc3ccccc3OC)cs2)cc1,.,.,10%,.,.,.
CCNc1nc(-c2ccc(NC(C)=O)cc2F)cs1,.,.,7.1µM*,.,.,.
Cc1cnc(C(=O)N2CCOCC(CO)C2)cn1 (centres undefined),.,.,50µM*,.,.,.
COC(=O)N/N=C1\CCCc2ccccc21,5%,-2%,-19%,-2%,-4%,-4%
Cc1cc2c(cc1C)-c1ccccc1C2=O,.,.,32%,.,.,.
COC(=O)c1ccc2nc(-c3ccco3)c(Cc3cccc(Cl)c3)n2c1,.,.,16µM*,.,.,.
COc1ccc(N2C(=O)C(Cl)=C(Oc3cccc(OC)c3)C2=O)cc1,0.45µM*,-15%,.,-14%[57.1 µM],-17%,5%
O=C1NC(=O)/C(=C\c2ccc(O)cc2O)S1,-7%[57.1 µM],0%,40µM*,-2%[57.1 µM],-11%,-2%
Cc1c(Nc2nc3ccc(Cl)cc3n3cnnc23)cccc1[N+](=O)[O-],.,.,-45%,.,.,.
COc1ccc(CN2CCNC(=O)C2CC(=O)NC2CCCCCC2)c(C)c1C (centres undefined),-30%,-3%,32µM*,-9%,?,7%
CCOC(=O)N1CCN(/[N+]([O-])=N/Oc2ccc([N+](=O)[O-])cc2[N+](=O)[O-])CC1,6.7µM*,-15%,.,3%[57.1 µM],?,.
CCCCc1c(-c2ccccc2OC)ncn1Cc1ccccc1F,.,.,-14%,.,.,.
FC(F)(F)c1cnc(NNC(=S)Nc2ccc(Cl)cc2)c(Cl)c1,-20%,-11%,45µM*,-5%,-5%,4%
O=S(=O)(c1cccnc1)N1CC(c2nc(CCOCC3CCOCC3)no2)C1,.,.,-11%,.,.,.
O=C1NC(=Nc2ccccc2)S/C1=C\c1ccccc1,0%,3%,-14%,-2%[11.4 µM],-7%,2%
COc1ccc2oc(=O)c(C(=O)Nc3cccc(C(C)=O)c3)cc2c1,16%,3%,0%,4%,-4%,6%
